L3MBTL1 block: blocks human L3MBTL1; Q9Y468; AID 485360; Potency, µM (highest dose often 57.1 µM), inactives show top-dose activity, negative = inhibition, usual class: inhibitors; AlphaScreen L3MBTL1–H3K9me1 peptide binding; hit rate 0.66% among 230,000; also: % is scaled to controls: 0 for no effect and ±100 for the full control effect; nearly all actives have a fitted effect of over 60% in size
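Read-out is AlphaScreen signal from streptavidin donor and nickel chelate acceptor beads (10 ug/mL final each) bridging L3MBTL1 (50 nM) and biotinylated K9-monomethylated H3(1-15) peptide (75 nM), after 30 min compound exposure at room temperature.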
Sfp inh: inhibitors of Bacillus subtilis Sfp phosphopantetheinyl transferase | Q9F4F7 | Biochemical Sfp PPTase activity, qHTS | Potency, µM, without a hit: largest response in the series, negative = inhibition, hits mostly inhibitors | hit rate 3.5% among 310,000;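 also: the enzyme is Sfp with the accession as filed and its product quenches rhodamine fluorescence; 0% = enzyme reaction without inhibitor and -100% = no enzyme wells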
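Step 1, compound plus 15 nM Sfp-PPTase, 15 min, room temperature. Step 2, add rhodamine-CoA (5 uM) and BHQ-2-YbbR (12.5 uM). Step 3, read 525/598 nm fluorescence at 0 and 30 min.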
G9a block: blocks human histone lysine methyltransferase G9a. G9a H3K9 monomethylation, AlphaScreen, 2 h. Potency, µM (titrated, usually from 102 µM), inactives show at the top dose activity, negative = inhibition, hits mostly inhibitors. hit rate 8.8% among 350,000. AID 504332; also: % is scaled to controls: 0 for no effect and ±100 for the full control effect; nearly all actives have a fitted effect of over 75% in size
Target sequence (Q96KQ7 913-1193 limits assumed): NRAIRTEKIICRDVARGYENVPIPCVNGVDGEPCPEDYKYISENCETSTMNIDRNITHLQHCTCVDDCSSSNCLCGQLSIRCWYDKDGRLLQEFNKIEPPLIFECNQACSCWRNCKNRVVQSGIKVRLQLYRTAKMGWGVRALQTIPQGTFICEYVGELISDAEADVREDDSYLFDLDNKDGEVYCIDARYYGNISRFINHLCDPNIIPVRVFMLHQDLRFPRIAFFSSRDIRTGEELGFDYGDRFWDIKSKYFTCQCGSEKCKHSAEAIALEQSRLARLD
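Quantitative HTS format: methyltransferase activity on a biotin-tagged H3K9 peptide is measured by AlphaScreen, using a rabbit anti-monomethyl-H3K9 antibody with streptavidin donor and anti-IgG acceptor beads. Final levels are 20 nM enzyme, 500 nM peptide, 20 uM SAM; 2 h RT.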
JMJD2A Tudor inh: JMJD2A Tudor domain (human) inhibition | O75164 | AlphaScreen JMJD2A-Tudor / H3K4me3 peptide binding | Potency, µM (titrated, usually from 114 µM), without a hit: at the highest dose activity change, negative = inhibition, most hits filed as inhibitors | hit rate 4.4% among 390,000; also: % is scaled to controls: 0 for no effect and ±100 for the full control effect; nearly all actives have a fitted effect of over 50% in size
HP1b binding inh: inhibitors of HP1-beta chromodomain binding to methylated histone tails. AlphaScreen HP1-beta / biotin-H3K9me3 peptide binding. Potency, µM (series often up to 114 µM), inactives show at the top dose activity change, negative = inhibition, usual class: inhibitors. hit rate 0.56% among 390,000; also: nearly all actives have a fitted effect of over 70% in size
Target sequence (P83916 whole entry, looked up): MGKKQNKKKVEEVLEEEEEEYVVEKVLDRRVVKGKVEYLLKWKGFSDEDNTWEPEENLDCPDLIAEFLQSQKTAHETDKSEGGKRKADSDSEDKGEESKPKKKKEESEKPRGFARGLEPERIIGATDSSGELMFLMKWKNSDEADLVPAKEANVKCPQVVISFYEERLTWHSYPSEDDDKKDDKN
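AlphaScreen: HP1-beta (50 nM) preformed 30 min with biotin-H3(1-18)K9me3 peptide (50 nM) in PBS pH 7.4, 0.01% Tween-20. Compound added for 30 min at RT, then streptavidin donor/nickel chelate acceptor beads (10 ug/mL) for 30 min.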
BAZ2B inh: inhibitors of human BAZ2B bromodomain. Q9UIF8. AlphaScreen BAZ2B-H3K14Ac peptide displacement. Potency, µM (series often up to 114 µM), for the others: at the highest dose activity change, negative = inhibition, usual class: inhibitors. hit rate 4.4% among 360,000. AID 504333; also: % is scaled to controls: 0 for no effect and ±100 for the full control effect; nearly all actives have a fitted effect of over 60% in size
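BAZ2B 50 nM plus b-H3(5-23)K14Ac 50 nM, PBS pH 7.4/0.01% Tween-20, 30 min RT; compound added (max 110 uM), 30 min RT; streptavidin donor/Ni-chelate acceptor beads 10 ug/mL final, 20 min dark; AlphaScreen read.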
Active calls of the source: *; ? = inconclusive; . = no result given; [ ] = another dose, or the depositor's remark. Only some compounds are listed: those with a hit (about 12% of all), similar ones and a draw of the others. Calls follow the shape of the dose curve; as a rule, active = well fitted curve in the direction sought with a large enough effect; inconclusive = small, poorly fitted or top-dose-only effect, or another doubt; inactive = no such curve, though single readings can be large; an effect the other way counts as inactive or inconclusive. Potency is read from the fitted curve at half-maximal effect.

SMILES	L3MBTL1 block	Sfp inh	G9a block	JMJD2A Tudor inh	HP1b binding inh	BAZ2B inh
CCOc1ccc(S(=O)(=O)N2CCCCC2)cc1NC(=O)C1CSC2(C)CCC(=O)N12 (stereo not drawn)	-7%	.	40µM*	-11%	12%	-2%
Cc1ccc(/C=C2\SC(=S)N(c3c(C)n(C)n(-c4ccccc4)c3=O)C2=O)cc1	-13%	?	.	?	-13%	?
CC1CCCCC1NC(=O)c1cccc(S(=O)(=O)N2CCN(C)CC2)c1 (stereo not drawn)	-1%	.	45µM*	-19%	7%	-6%
Cn1c(=O)c2[nH]c(Cc3cccc(O)c3)nc2n(C)c1=O	.	.	.	-1%	21%	.
C=CCSC(=S)NC1CCS(=O)(=O)C1 (stereo not drawn)	-5%	-21%	50µM*	-1%	31%	9%
CC1=NN(c2ccccc2)C(=O)/C1=C\N1CC(C)OC(C)C1 (stereo not drawn)	-4%	-2%	79µM*	-30%	14%	?
C/C(=N\Nc1nc2ccccc2c(=O)n1O)c1ccco1	.	79µM*	79µM*	?	?	-4%
Cc1ccc(C2=NN(C(=O)c3ccccc3F)C(c3ccccc3F)C2)cc1 (stereo not drawn)	.	50µM*	16µM*	-19%	-18%	-38%
Cc1ccc(NC(=O)Cn2ncc(Cl)c(Cl)c2=O)cc1S(=O)(=O)N1CCCCC1	?	.	?	-27%	15%	0%
O=C(CCC1N=C2c3ccccc3N=C(SCc3ccc(F)cc3)N2C1=O)NC1CCCCC1 (stereo not drawn)	.	.	-3%[59 µM]	-15%	41%	-2%
O=C(O)CC(NCc1ccco1)C(=O)OCC1CCCO1 (stereo not drawn)	13%	0%	7.9µM*	?	17%	50µM*
Cc1nnc(N=c2ssnc2Cl)o1	-4%	.	3%[0.501 µM]	45µM*	?	?
Cc1ccc(NC(=O)CN2C(=O)C(c3ccccc3)=NC2(C)C)cc1C	.	.	4%[59 µM]	-19%	6%	0%
O=C(/C=C/c1ccco1)Nc1ccccc1N1CCCCC1	-24%	-21%	50µM*	-23%	?	?
Cc1ccc(C)c(N2CCN(CCCNC(=O)Cn3c(-c4cccs4)cc4ccccc43)CC2)c1	.	.	?	?	16%	35µM*
COC(=O)C1=C(C(=O)OC)[C@@H]2N(C)c3ccc(OC)cc3[C@@]23C[C@@H](C(=O)OC)N(C(=O)NCCBr)C3=N1	.	.	.	?	-5%	.
COc1ccc(-n2ncc3c(N4CCN(c5cccc(C)c5)C(C)C4)ncnc32)cc1 (stereo not drawn)	.	.	11%[59 µM]	-29%	47%	1%
CCCn1c(=O)c2ccccc2n2c(SCC(=O)NCc3cccs3)nnc12	3%	-22%	?	25µM*	2%	-1%
O=C(COc1ccc2ccccc2c1)N1CCN(C(=O)c2ccco2)CC1	.	-11%	-37%	-10%	5%	13%
CCN(CC)c1ccc(NC(=O)C2CCCN(S(=O)(=O)c3cnc[nH]3)C2)c(C)c1 (stereo not drawn)	.	-27%	35µM*	?	-5%	-5%
C/C(=N/Nc1ccccc1C(=O)O)c1cccs1	-2%	17%	?	-29%	8%	?
CC(C)N1C(=O)S/C(=C\c2ccc(-c3ccc(Cl)c(C(=O)O)c3)o2)C1=O	?	-28%	40µM*	79µM*	-11%	-34%
COc1ccc(NC(=S)NCCCN2CCCC2=O)c(OC)c1	-3%	40µM*	?	1%	20%	-27%
C=CCc1ccccc1OCCNCCCOC	9%	23%	8.9µM*	2.5µM*	-36%	-35%
CCN(CC)CCN1C(=O)C(O)=C(C(=O)c2sc(C)nc2C)C1c1cccnc1 (stereo not drawn)	8%	2%	-28%[12.7 µM]	-18%	7%	1%
SMILES	L3MBTL1 block	Sfp inh	G9a block	JMJD2A Tudor inh	HP1b binding inh	BAZ2B inh
O=C1/C(=C\c2ccc(O)c(O)c2)C(c2ccccc2)=NN1c1ccccc1	14µM*	50µM*	4µM*	14µM*	?	8.9µM*
CC(O)CC(C(=O)NNc1ccccc1)C(=O)NNc1ccccc1 (stereo not drawn)	-3%	15%	3.2µM*	-17%	51%	-15%
O=[N+]([O-])c1ccc(O)c(-c2nc(-c3ccccc3)c(-c3cccs3)[nH]2)c1	-6%	7%	35%[0.501 µM]	45µM*	?	35µM*
Cc1n[nH]c(=O)c2c(NC(=O)COC(=O)Cc3c(F)cccc3Cl)oc(C)c12	31%	.	25µM*	-8%	40%	-3%
COc1ccc(-c2cc(-c3ccccc3)nc3c2COc2ccc(F)cc2-3)cc1	.	.	6%[59 µM]	17%	36%	1%
O=C(/C=C/c1ccc(Br)cc1)c1ccc(NC(=O)c2ccco2)cc1	-5%	-8%	-5%[59 µM]	-22%	11%	?
O=C(C1=C(O)C(=O)N(CCCN2CCOCC2)C1c1ccccn1)c1cc2ccccc2o1 (stereo not drawn)	-2%	-3%	40µM*	-25%	29%	?
CC(=O)N1Cc2ccccc2CC1C(=O)N1CCN(c2ccccc2)CC1 (stereo not drawn)	.	6%	-1%	-10%	12%	-9%
COc1ccc(-c2c(C)nn3c4c(cnc23)C(=O)CC(c2ccc(C)cc2)C4)cc1 (stereo not drawn)	.	.	-32%[59 µM]	-3%	22%	-18%
COc1ccc(-c2nc3sc(CCNC(=O)c4ccccc4C)c(C)n3n2)cc1	.	.	?	-26%	10%	-3%
COc1ccc(NC(=O)CCN2CCN(CCO)CC2)c(OC)c1	.	.	-49%[59 µM]	-15%	-2%	-19%
Cc1cccc(N=C2NC(=O)S/C2=C\c2ccco2)c1	?	56µM*	22µM*	40µM*	-21%	?
CCCCCn1c2c(c(=N)c3ccccc31)CCC2	-17%	?	50µM*	?	12%	-15%
O=C(C1CC1)N1CCC(C(O)(c2ccccc2)c2ccccc2)CC1	.	8%	-21%[59 µM]	28%	17%	-3%
O=C(Nc1ccc(F)c(F)c1)c1ccc(-n2cncn2)c([N+](=O)[O-])c1	-1%	.	10%[12.7 µM]	-13%	15%	-7%
Nc1cccc(-n2nncc2-c2ccc(Cl)cc2)c1	-9%	7%	?	.	.	.
C/C(=C\C(=O)c1ccc(C)o1)Nc1ccc2c(c1)OCO2	-8%	-3%	?	?	-21%	?
COc1ccc(CN2CCN(Cc3ccco3)CC2)c(OC)c1	.	56µM*	40µM*	3.2µM*	?	40µM*
O=C(Nc1ccncc1)c1cccc(S(=O)(=O)N2CCN(c3ccc(F)cc3)CC2)c1	-14%	.	?	?	-23%	?
c1ccc(CCNc2c3c(nc4ncnn24)CCC3)cc1	-5%	-8%	-2%	-16%	21%	28%
COCc1cc(C)nc(OCC(=O)N/N=C/c2ccc(O)cc2O)c1C#N	.	26%	28%	-34%	44%	40µM*
CC(=O)C1=C(O)C(=O)N(CCCN2CCOCC2)C1c1ccccc1[N+](=O)[O-] (stereo not drawn)	.	-27%	?	-30%	?	?
COc1cc2c(cc1OC)CN(Cc1ccc(F)cc1)CC2	.	-14%	?	3.2µM*	-17%[57 µM]	50µM*

Bioassay records as filed in PubChem BioAssay.
